Only some compounds are listed: those with a hit (about 4.8% of all), similar ones and a draw of the others.
DAX1 inh-1: DAX1 (NR0B1) inhibitors, primary screen, cell-based, HEK293, Gal4-DAX1, luciferase luminescence | inhibition, % at 6.75 µM | Nuclear receptor subfamily 0 group B member 1 (Homo sapiens), P51843 | HEK293 Gal4-DAX1 luciferase reporter | actives 0.99% (n = 340,000);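 active = inhibition above the mean over all tested compounds plus 3 SD, cut at about 4.2% in these data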;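 also: inhibition shows as a rise in luminescence from relieved DAX1 repression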
Target sequence (P51843 207-470 limits assumed): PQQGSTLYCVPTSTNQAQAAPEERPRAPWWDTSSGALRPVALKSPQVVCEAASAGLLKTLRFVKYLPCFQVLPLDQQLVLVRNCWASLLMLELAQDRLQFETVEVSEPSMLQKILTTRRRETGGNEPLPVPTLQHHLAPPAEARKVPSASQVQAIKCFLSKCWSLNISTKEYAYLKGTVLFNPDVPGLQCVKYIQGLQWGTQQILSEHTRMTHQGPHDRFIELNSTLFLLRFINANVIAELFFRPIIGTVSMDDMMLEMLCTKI
hcDAF-12 act: H. contortus DAF-12 nuclear receptor activators, primary screen, cell-based, luminescence, HEK293, lit1-tk-luc reporter; HEK293 hcDAF-12 lit1-tk-luc reporter; 0% DMSO, 100% Δ7-dafachronic acid; actives 1.4% (n = 370,000); activation, % at 6.8 µM;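 active = activation above the mean of all tested compounds plus 3 SD, cut at about 5.5% in these data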
hgDAF-12 ag: H. glycines DAF-12 receptor agonists, primary screen, cell-based, luminescence, HEK293, GAL4 fusion, UAS-luciferase; HEK293 GAL4-hgDAF12 UAS-luciferase reporter, agonist luminescence; normalized to butyrate control; actives 1.8% (n = 370,000); activation, % at 6.8 µM; Nuclear hormone receptor DAF-12 (Heterodera glycines), GAL4 fusion;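 active = activation above a cutoff set at the mean of all screened compounds plus 3 SD, cut at about 10% in these data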
DAX1 inh-2: DAX1 (NR0B1) inhibitors on StAR promoter, primary screen, cell-based, luminescence, SF-1 (NR5A1), full-length DAX-1. HEK293T StAR-luciferase reporter, SF-1/DAX-1 repression relief. inhibition, % at 6.8 µM. actives 1.1% (n = 370,000);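 active = inhibition above the mean over all tested compounds plus 3 SD, cut at about 3.6% in these data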;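 also: higher inhibition means more luminescence from relief of DAX-1 repression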
ssDAF12 agonist: S. stercoralis DAF-12 nuclear receptor activators, primary screen, cell-based, luminescence, HEK293, GRIP1 co-expression, lit1-tk-luc; activation, % at 6.8 µM; actives 1% (n = 370,000); HEK293 ssDAF-12/GRIP1 lit1-tk-luc reporter; % of 3 µM dafachronic acid response;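 active = activation above the mean over all tested compounds plus 3 SD, cut at about 0.9% in these data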
SMARCA2 act: SMARCA2 (BRM) function activators, primary screen, cell-based, luminescence, high throughput | activation, % at 9.1 µM | actives 1% (n = 370,000) | MG213 cells, MMTV-luciferase reporter, dexamethasone, overnight; in the data active = activation above about 7.8%
A number is an active result; i = inactive; nt = not tested or not shown.

SMILES	DAX1 inh-1	hcDAF-12 act	hgDAF-12 ag	DAX1 inh-2	ssDAF12 agonist	SMARCA2 act
COC(=O)[C@]12C[C@H](CC(=O)N3CCSCC3)C(=O)N(Cc3ccc(Cl)cc3Cl)C1=C[C@H](C(C)C)O[C@@H]2C1CC1	nt	i	i	i	i	i
CCOC(=O)C1(Cc2ccccc2)CCN(Cc2ccc(C(F)(F)F)cc2)CC1	nt	i	i	i	i	i
CCc1c(C)nc2cc(-c3ccc(Cl)cc3)[nH]n2c1=O	4.8	i	10.9	i	i	i
C#CCNC(=O)C[C@H]1C[C@@]2(C(=O)OC)C(=C[C@H](C(C)(C)C)O[C@@H]2C)N(Cc2ccco2)C1=O	nt	i	i	i	i	i
CC(C)(C)C(=O)Nc1nc2c(s1)CN(Cc1ccccc1)CC2	i	i	11	i	i	i
COC(=O)c1ccc2nc(C3CCCCC3)c(Cc3ccccc3)n2c1	nt	5.9	i	i	i	i
CCOC(=O)CC[C@H](NC(=O)[C@@H]1CC=C[C@@H]2CCN(Cc3ccc(Cl)cc3)C(=O)[C@@H]21)C(=O)OCC	nt	i	i	nt	i	nt
Cc1cccc(NC(=S)NC(=O)c2cccs2)n1	i	i	i	i	i	i
CC(Sc1ncccn1)C(=O)N1CCc2ccccc21 (stereo not given)	i	5.8	i	i	i	i
CC(=O)Nc1cc(-c2ccccc2)cn2c(-c3ccc(F)c(Cl)c3)cnc12	nt	i	i	i	i	i
C(=N\N1CCN(c2ccccn2)CC1)/c1ccco1	i	i	i	i	i	i
O=C(Oc1ccccc1N1C(=O)C2CC=CCC2C1=O)c1ccc(Br)cc1 (stereo not given)	i	i	i	i	1.2	i
O=C(NC1CC1)c1ccc2c(Cl)c3c(nc2c1)CCCC3	i	i	10.8	i	i	i
Cn1c(=O)c2ccccc2n(C)c1=O	nt	i	i	i	i	i
C[C@H]1COc2cc(Br)ccc2S(=O)(=O)N1Cc1cn(Cc2ccc(Br)cc2)nn1	nt	i	i	i	i	i
Cc1cccc(C(=O)N2CCN(c3ccc(N4CCOCC4)nn3)CC2)c1	4.4	i	i	i	2.2	i
Cc1cc(-c2n[nH]c(=S)n2N=Cc2cc(Br)ccc2F)n[nH]1	nt	i	i	i	i	i
CC(C)(C)c1ccc(/C=N/Nc2ccc(C(=O)O)cc2)cc1	i	i	i	i	i	i
O=C(N/N=C/c1ccccc1Cl)c1ccc(F)cc1	i	i	12.6	i	i	i
COC(=O)c1sc(NC(=O)COc2ccccc2OC)nc1C	i	i	i	i	i	i
COc1ccccc1OCCSc1nc2ccccc2n1CC(O)CO (stereo not given)	4.7	i	i	i	i	i
COc1cccc2cc(-c3nnc(-c4ccccc4)o3)c(=O)oc12	i	i	11.1	i	i	i
C/C(N)=C(/C#N)C(=O)CSc1nn(-c2ccc(Cl)cc2)c(=S)s1	i	i	10.5	i	i	i
CC(On1nnc2ccc(S(=O)(=O)N3CCOCC3)cc21)C(=O)Nc1ccccc1F (stereo not given)	5.0	i	i	i	i	i
C=CCN1[C@H](C)COc2cc(N3CCCC3)ccc2S1(=O)=O	nt	i	i	i	i	i
SMILES	DAX1 inh-1	hcDAF-12 act	hgDAF-12 ag	DAX1 inh-2	ssDAF12 agonist	SMARCA2 act
CC(C)C[C@@H]1COc2cc(Br)ccc2S(=O)(=O)N1Cc1cn(Cc2ccc(Br)cc2)nn1	nt	i	i	i	i	i
COc1ccc(CCNC(=O)CC2C(=O)NCCN2CC(C)(C)C)cc1 (stereo not given)	i	i	i	i	i	i
COc1cccc(CNC(=O)[C@H]2CCCN2C(=O)[C@H]2CCCN2S(=O)(=O)c2cccc(C)c2)c1	nt	i	i	i	i	i
OCC1CCCN(C(=S)Nc2ccc(Nc3ccccc3)cc2)C1 (stereo not given)	5.7	i	16	i	i	i
Cc1[nH]c2ccccc2c1/C=N/NC(=O)Nc1ccccc1	i	6.0	i	i	i	i
Clc1ccc(N/N=C/c2cccnc2)cc1	i	6.0	i	i	i	i
Cc1ccc(S(=O)(=O)NCC2CCN(C(=O)C(=O)c3cccs3)CC2)cc1	nt	i	i	i	i	i
CN(C)S(=O)(=O)c1cccc(NC(=O)COC(=O)c2cc3ccccc3oc2=O)c1	5.3	i	12.6	i	i	i
COC[C@H]1CCCN1c1ccc2c(c1)O[C@H](C)CCN(C1CC1)S2(=O)=O	nt	i	i	i	i	i
CC1(C)C=Cc2ccc(O)c(C(=O)/C=C/c3ccccc3)c2O1	nt	i	i	nt	i	nt
COCCNC(=O)/C(C#N)=C/c1ccc(OCc2ccccc2)cc1	i	i	i	i	i	i
CNC(=S)Nc1cccc(C(=O)O)c1	i	i	i	i	1.4	i
Cc1nn(-c2ccc(Cl)cc2Cl)c(=O)c2ccccc12	i	i	i	i	i	i
Nc1[nH]c(C(=O)c2ccc(Cl)cc2)c(-c2ccc(Br)cc2)c1C(=O)NCCc1c[nH]c2ccccc12	nt	i	i	i	1.0	i
CC(C)CCN1CCC(CN2C(=O)C(=O)NC[C@@H]2CC(C)C)CC1	nt	i	i	i	i	i
Cc1nn(C)c(C)c1NC(=O)CCl	i	i	i	i	1.2	i
COCc1[nH]nc2c1C(c1ccc(C)cc1)NC2=O (stereo not given)	nt	i	i	i	i	i
Cc1ccc(NC(=O)NCc2c(C)nn(C)c2C)cc1Cl	i	i	12.9	4.3	i	i
Cc1cc(N)ncc1[N+](=O)[O-]	4.2	i	i	i	i	i
COc1ccc(Cl)cc1C(=O)O/N=C(\N)c1ccc(Cl)cc1	i	6.0	i	i	i	i
COc1ccccc1C1CC(c2ccccc2)=NN1S(=O)(=O)c1ccccc1 (stereo not given)	i	i	10.9	i	i	i
Cc1cc(NC(=O)C(C)Sc2nc(-c3cccs3)nc3ccccc23)no1 (stereo not given)	4.5	i	i	i	i	i
O=C(Nc1ccccc1)c1ccccc1OCc1ccc(F)cc1	i	i	i	i	i	i
COc1ccc(N=C(N)NC(=O)OCc2ccccc2)cc1	nt	i	i	i	i	i
Cc1ccc(C)c(NC2CCCCC2NS(=O)(=O)c2ccccc2)c1 (stereo not given)	i	i	i	4.2	i	i
O=C(CNC(=O)c1ccc2c(c1)OCO2)NCCOc1ccc(Cl)cc1	i	i	i	i	i	i
